Broadly, the AC50 is the concentration at which the activity in the assay is half-maximal.

“And” between values parts separate entries of the source, which are not always exact repeats. Equal entries are not always repeated. More than one record can exist for a structure, and the calls need not agree. The source made the active and inactive calls. The calls were made as follows: active = hit-call score of the fitted dose curve at least 0.9, where 1 is the maximum; inactive = score below 0.9.

For 14 molecules, AC50 and outcome results are on record in PubChem BioAssay (EPA / NIEHS).

Conditions in all cases: mRNA level, 48 h; actives raise or lower the signal
Read-out in assay [1]: Protein phosphatase 2A (PPP2R4), PTPA (gene 5524)
Nature of the assay: LTEA_HepaRG_PPP2R4: Life Technologies and Expression Analysis (LTEA) Assay for Protein phosphatase 2A (PPP2R4) using HepaRG (AID 2283522). The method in brief:
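Differentiated human HepaRG cells in serum-free induction medium were exposed 48 h to 8 concentrations (top 100 µM, half-log steps, duplicate) in 0.5% DMSO. PPP2R4 mRNA was measured by TaqMan qRT-PCR, normalised to ACTB, GAPDH and POLR2A, and fitted bidirectionally versus DMSO.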

Read-out in assay [2]: Phosphatase and tensin (PTEN), PTEN (gene 5728)
Nature of the assay: LTEA_HepaRG_PTEN: Life Technologies and Expression Analysis (LTEA) Assay for Phosphatase and tensin (PTEN) using HepaRG (AID 2283523). The method in brief: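 HepaRG cells, 48 h after plating, exposed in duplicate for 48 h in serum-free induction medium to 8 half-log concentrations up to 100 uM (0.5% DMSO). PTEN mRNA by qRT-PCR, normalized to ACTB, GAPDH, POLR2A; bidirectional fit versus DMSO.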

Read-out in assay [3]: solute carrier (SLC22A1), SLC22A1 (gene 6580)
The experiment in a line: LTEA_HepaRG_SLC22A1: Life Technologies and Expression Analysis (LTEA) Assay for solute carrier (SLC22A1) using HepaRG (AID 2283524). In short, it runs like this:
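Differentiated human HepaRG cells in serum-free induction medium, exposed 48 h in duplicate to 8-point half-log series from 100 µM top in 0.5% DMSO. SLC22A1 mRNA by TaqMan qRT-PCR normalized to ACTB, GAPDH, POLR2A; bidirectional fit versus DMSO.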

Read-out in assay [4]: Pyruvate Dehydrogenase Kinase 4 (PDK4), PDK4 (gene 5166)
Nature of the assay: LTEA_HepaRG_PDK4: Life Technologies and Expression Analysis (LTEA) Assay for Pyruvate Dehydrogenase Kinase 4 (PDK4) using HepaRG (AID 2283525). The method in brief: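 HepaRG cells plated 48 h, then switched to serum-free induction medium and exposed in duplicate for 48 h to 8 half-log concentrations from 100 uM in 0.5% DMSO. PDK4 mRNA measured by qRT-PCR, normalized to ACTB, GAPDH and POLR2A; bidirectional fit versus DMSO.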

Read-out in assay [5]: NAD(P)H dehydrogenase [quinone] 1 (NQO1), NQO1 (gene 1728)
The experiment in a line: LTEA_HepaRG_NQO1: Life Technologies and Expression Analysis (LTEA) Assay for NAD(P)H dehydrogenase [quinone] 1 (NQO1) using HepaRG (AID 2283526). The method in brief:
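Differentiated human HepaRG cells in serum-free induction medium, dosed in duplicate for 48 h at 8 half-log concentrations up to 100 uM in 0.5% DMSO. NQO1 mRNA by qRT-PCR normalized to ACTB, GAPDH, POLR2A; bidirectional fit versus DMSO baseline.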

Read-out in assay [6]: Nuclear factor erythroid 2-related factor 2 (Homo sapiens) (UniProt Q16236)
The experiment in a line: LTEA_HepaRG_NFE2L2: Life Technologies and Expression Analysis (LTEA) Assay for Nuclear factor erythroid 2-related factor 2 (NFE2L2) Transcription Factor using HepaRG (AID 2283527).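 As to outcome: TaqMan qRT-PCR transcript level normalised to ACTB GAPDH and POLR2A housekeeping genes.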 In short, it runs like this: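 Differentiated human HepaRG cells, serum-free induction medium, exposed 48 h in duplicate to eight half-log concentrations up to 100 uM in 0.5% DMSO. NFE2L2 mRNA by Fluidigm TaqMan qRT-PCR, normalised to ACTB, GAPDH, POLR2A; bidirectional change versus DMSO.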

Read-out in assay [7]: succinate dehydrogenase complex iron sulfur subunit B (SDHB), SDHB (gene 6390)
The experiment in a line: LTEA_HepaRG_SDHB: Life Technologies and Expression Analysis (LTEA) Assay for succinate dehydrogenase complex iron sulfur subunit B (SDHB) using HepaRG (AID 2283528). The method in brief:
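HepaRG cells (~100,000/well, plated 48 h) exposed in duplicate for 48 h in serum-free induction medium to 8-point half-log series from 100 uM in 0.5% DMSO; mRNA by qRT-PCR normalised to ACTB, GAPDH, POLR2A; bidirectional fit versus DMSO.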

Read-out in assay [8]: Signal transducer and activator of transcription 3 (Homo sapiens) (UniProt P40763)
Nature of the assay: LTEA_HepaRG_STAT3: Life Technologies and Expression Analysis (LTEA) Assay for Signal transducer and activator of transcription (STAT3) using HepaRG (AID 2283529). In short, it runs like this: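 Differentiated HepaRG cells, serum-free induction medium, dosed 48 h in duplicate, 8 half-log concentrations from 100 uM in 0.5% DMSO. STAT3 mRNA by qRT-PCR, normalised to ACTB, GAPDH, POLR2A; bidirectional fit versus DMSO.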

Read-out in assay [9]: solute carrier (SLCO1B1), SLCO1B1 (gene 10599)
Nature of the assay: LTEA_HepaRG_SLCO1B1: Life Technologies and Expression Analysis (LTEA) Assay for solute carrier (SLCO1B1) using HepaRG (AID 2283530). The method in brief:
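Gain or loss of SLCO1B1 mRNA is fitted against the 0.5% DMSO vehicle in human HepaRG liver cells treated 48 h at up to 100 uM in half-log steps. Expression comes from qRT-PCR normalized to endogenous controls.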

Read-out in assay [10]: Nuclear factor NF-kappa-B p105 subunit (Homo sapiens) (UniProt P19838)
The experiment in a line: LTEA_HepaRG_NFKB1: Life Technologies and Expression Analysis (LTEA) Assay for Nuclear Factor Kappa B Subunit 1 (NFKB1) using HepaRG (AID 2283521).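 Also: TaqMan qRT-PCR transcript normalised to ACTB GAPDH and POLR2A housekeeping genes.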 In short, it runs like this:
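Differentiated human HepaRG cells in serum-free induction medium with 0.5% DMSO were exposed for 48 h to eight half-log concentrations, top 100 uM, in duplicate. NFKB1 mRNA measured by Fluidigm TaqMan qRT-PCR, normalised to ACTB, GAPDH and POLR2A; bidirectional fit versus DMSO.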

Nuclear factor NF-kappa-B p105 subunit (Homo sapiens), sequence (P19838 whole entry, looked up): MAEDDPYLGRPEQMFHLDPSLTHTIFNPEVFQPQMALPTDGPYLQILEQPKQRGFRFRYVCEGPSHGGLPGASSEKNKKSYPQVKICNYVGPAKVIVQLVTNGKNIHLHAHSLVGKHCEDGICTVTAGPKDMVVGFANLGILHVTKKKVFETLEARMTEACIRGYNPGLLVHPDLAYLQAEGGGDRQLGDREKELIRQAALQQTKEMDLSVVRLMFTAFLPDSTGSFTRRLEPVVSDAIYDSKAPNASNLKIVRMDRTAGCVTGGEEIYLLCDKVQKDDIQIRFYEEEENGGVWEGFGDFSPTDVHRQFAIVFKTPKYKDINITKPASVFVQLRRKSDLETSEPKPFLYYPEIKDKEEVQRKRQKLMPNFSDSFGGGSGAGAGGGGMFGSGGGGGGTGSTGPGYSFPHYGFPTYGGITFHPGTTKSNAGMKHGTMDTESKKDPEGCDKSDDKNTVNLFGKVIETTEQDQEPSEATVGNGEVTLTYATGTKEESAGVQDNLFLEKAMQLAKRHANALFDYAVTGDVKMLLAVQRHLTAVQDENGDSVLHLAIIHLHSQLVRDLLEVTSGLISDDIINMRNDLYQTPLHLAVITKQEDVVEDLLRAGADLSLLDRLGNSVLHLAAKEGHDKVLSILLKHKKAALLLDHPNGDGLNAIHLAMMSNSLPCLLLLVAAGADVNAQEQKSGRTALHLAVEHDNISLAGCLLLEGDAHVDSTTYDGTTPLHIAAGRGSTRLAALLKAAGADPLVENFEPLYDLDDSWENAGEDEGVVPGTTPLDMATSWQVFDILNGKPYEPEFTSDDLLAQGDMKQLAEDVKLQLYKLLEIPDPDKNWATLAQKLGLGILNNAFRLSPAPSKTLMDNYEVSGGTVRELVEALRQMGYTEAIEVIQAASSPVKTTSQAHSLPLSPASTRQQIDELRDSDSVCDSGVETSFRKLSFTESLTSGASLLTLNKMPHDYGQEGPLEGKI
Nuclear factor erythroid 2-related factor 2 (Homo sapiens), sequence (Q16236 whole entry, looked up): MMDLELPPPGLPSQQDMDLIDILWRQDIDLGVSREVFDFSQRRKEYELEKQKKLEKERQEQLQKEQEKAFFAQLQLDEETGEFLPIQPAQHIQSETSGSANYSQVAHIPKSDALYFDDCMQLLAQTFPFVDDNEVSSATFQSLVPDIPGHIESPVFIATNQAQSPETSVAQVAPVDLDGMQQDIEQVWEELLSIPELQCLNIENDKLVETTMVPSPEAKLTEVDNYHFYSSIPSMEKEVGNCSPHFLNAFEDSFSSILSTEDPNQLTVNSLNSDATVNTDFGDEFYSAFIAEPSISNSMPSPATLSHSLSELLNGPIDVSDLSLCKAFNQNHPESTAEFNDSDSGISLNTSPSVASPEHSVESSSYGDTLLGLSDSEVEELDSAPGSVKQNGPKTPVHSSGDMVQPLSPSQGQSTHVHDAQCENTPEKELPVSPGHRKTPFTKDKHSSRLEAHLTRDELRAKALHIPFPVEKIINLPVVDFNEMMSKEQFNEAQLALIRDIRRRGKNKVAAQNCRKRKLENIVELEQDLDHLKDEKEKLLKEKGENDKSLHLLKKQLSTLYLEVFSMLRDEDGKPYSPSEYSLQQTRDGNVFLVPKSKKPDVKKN
Signal transducer and activator of transcription 3 (Homo sapiens), sequence (P40763 whole entry, looked up): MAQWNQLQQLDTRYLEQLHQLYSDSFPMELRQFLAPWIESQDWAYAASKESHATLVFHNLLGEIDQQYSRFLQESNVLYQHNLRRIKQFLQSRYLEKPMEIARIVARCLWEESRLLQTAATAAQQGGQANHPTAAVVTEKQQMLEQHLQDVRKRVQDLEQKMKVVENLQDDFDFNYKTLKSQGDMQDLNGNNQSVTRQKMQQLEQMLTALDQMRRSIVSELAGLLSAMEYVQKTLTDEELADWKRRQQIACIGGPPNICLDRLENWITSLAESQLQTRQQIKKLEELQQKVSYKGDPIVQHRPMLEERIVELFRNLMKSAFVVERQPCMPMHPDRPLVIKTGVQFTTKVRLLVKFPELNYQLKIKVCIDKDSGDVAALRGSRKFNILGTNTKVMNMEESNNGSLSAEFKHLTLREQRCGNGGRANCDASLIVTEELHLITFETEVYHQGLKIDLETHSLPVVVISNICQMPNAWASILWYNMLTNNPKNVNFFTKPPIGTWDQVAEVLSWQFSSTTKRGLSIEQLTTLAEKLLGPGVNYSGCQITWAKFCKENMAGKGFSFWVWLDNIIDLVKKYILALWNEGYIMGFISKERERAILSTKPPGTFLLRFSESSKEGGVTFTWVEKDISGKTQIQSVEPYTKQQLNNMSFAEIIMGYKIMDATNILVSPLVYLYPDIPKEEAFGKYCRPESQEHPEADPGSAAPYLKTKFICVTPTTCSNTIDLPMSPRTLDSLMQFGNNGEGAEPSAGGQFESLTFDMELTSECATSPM

Consider `CC(C)(C)c1ccc(CSc2cnn(C(C)(C)C)c(=O)c2Cl)cc1`, for which the concentration at half-maximal activity (AC50) was 1.84 µM (active) in assay [1]; 2.71 µM (active) in assay [3]; 9.92 µM (active) in assay [4]; 26.7 µM (active) in [6]; 1.54 µM (active) in [7]; 2.34 µM (active) in [9]. Besides, the call in assay [2], in assay [5] and in assay [8] was inactive.
Turning to `CCCCOC(=O)c1ccccc1C(=O)OCCCC`, the outcome in [10], in assay [1], in [2], in assay [3], in assay [4] and in assay [5] was inactive. For the same molecule, the call in [6], in assay [7], in [8] and in assay [9] was inactive.
As to `CCCCNC(=O)OCC#CI`, the outcome in assay [1], in [2], in assay [3], in assay [4], in [5] and in [6] was inactive. Besides, the outcome in assay [7] and in assay [8] was inactive. Moreover, the half-maximal activity concentration (AC50) in [9] was 50 µM (active).
In the case of `COP(=S)(OC)Oc1nc(Cl)c(Cl)cc1Cl`, the molecule was classed as inactive in assay [1], in assay [2], in assay [3], in assay [4], in assay [5] and in [6]. The result in assay [7], in [8] and in assay [9] was inactive.
With `Oc1ccccc1-c1ccccc1`, the call in assay [1], in [2], in assay [3], in assay [4], in assay [5] and in assay [6] was inactive. The outcome in assay [7], in assay [8] and in assay [9] was inactive.
For the molecule `C=CC1(C)OC(=O)N(c2cc(Cl)cc(Cl)c2)C1=O` (stereo unspecified), the result in [10], in assay [1], in assay [2], in [3], in assay [5] and in [6] was inactive. Also, the result in [7], in [8] and in assay [9] was inactive. Moreover, the half-maximal activity concentration (AC50) in assay [4] was 50 µM (active).
As to `CCNc1nc(Cl)nc(NCC)n1`, the molecule was classed as inactive in [1], in assay [2], in assay [3], in assay [4], in assay [5] and in assay [6]. Further, the molecule was called inactive in assay [7], in assay [8] and in [9].
Turning to `CO/C=C(/C(=O)OC)c1ccccc1Oc1cc(Oc2ccccc2C#N)ncn1`, the result in assay [1], in assay [2], in assay [4], in [5], in assay [6] and in [7] was inactive. Also, the call in assay [8] was inactive. In addition, the AC50 was 78 µM (active) and 70.5 µM (active) and 68.7 µM (active) in [3]; 18.6 µM (active) in [4]; 77.7 µM (active) and 74.5 µM (active) in [6]; 76.2 µM (active) and 72.9 µM (active) and 75.6 µM (active) in assay [9].
On to `CC1=C(C(=O)Nc2ccccc2)SCCO1`, for which the result in assay [1], in assay [2], in assay [4], in assay [5], in assay [6] and in assay [7] was inactive. The call in [8] and in assay [9] was inactive. In addition, the AC50 in assay [3] is 14.2 µM (active).
With `CC1COC(Cn2cncn2)(c2ccc(Oc3ccc(Cl)cc3)cc2Cl)O1` (stereo unspecified), the AC50 in [1] was 80.6 µM (active); in assay [2], 78.5 µM (active); in [3], 9.15 µM (active); in assay [6] it was 19.7 µM (active); in assay [7], 84.8 µM (active); in assay [9], 12.8 µM (active). Besides, the result in assay [4], in assay [5] and in [8] was inactive.
For the molecule `CON(C)C(=O)Nc1ccc(Cl)c(Cl)c1`, the result in [10], in [1], in assay [2], in assay [4], in assay [5] and in [7] was inactive. Moreover, the outcome in [8] and in assay [9] was inactive. The figures for the AC50 in [3] and in assay [6] were 50 µM (active) and 86.9 µM (active), respectively.
Consider `COC(=O)C=C(C)OP(=O)(OC)OC`, for which the call in assay [1], in assay [2], in [3], in assay [4], in assay [5] and in assay [6] was inactive. Further, the call in assay [7], in assay [8] and in [9] was inactive.
For `COC(=O)N(OC)c1ccccc1COc1ccn(-c2ccc(Cl)cc2)n1`, the result in [1], in assay [7] and in assay [8] was inactive. The AC50 was 78.5 µM (active) in [2]; 58.7 µM (active) in [3]; 11.3 µM (active) in [4]; 84.8 µM (active) in assay [5]; 18.3 µM (active) in assay [6]; 75.9 µM (active) in [9].
On to `COc1cnc(OC)n2nc(NS(=O)(=O)c3c(OCC(F)F)cccc3C(F)(F)F)nc12`, for which the result in assay [1], in [2], in [3], in assay [4], in assay [5] and in assay [6] was inactive. Moreover, the call in [7], in assay [8] and in assay [9] was inactive.
